Measurements taken from PubChem BioAssay (Tox21).
Records with an inconclusive call do not appear. Entries that show only a call come without a potency. Calls of active or inactive are those of the source. Calls follow the shape of the dose curve; as a rule, active = well fitted activation curve with a large enough effect in the repeat runs; inconclusive = weak or mixed curves; inactive = flat fitted curve, though single readings scatter.

Assay: A CellTox Green Cytotoxicity Assay to monitor cytotoxicity in HepG2 cells - 8 hour (AID 1224890); also: nearly all actives have a fitted effect of over 45% in size
Details: CellTox Green fluorescence; series mostly up to 76.8 µM
Excerpt: National Center for Advancing Translational Sciences [NCATS]
NIH Chemical Genomics Center [NCGC]
U.S. Environmental Protection Agency [EPA]
National Institutes of Environmental Health Sciences [NIEHS]
National Toxicology Program [NTP]
Cell-based models are critical for drug discovery. Determining the natural cytotoxic effects resulting from test compounds is an essential research activity. A CellTox Green Cytotoxicity Assay to monitor cytotoxicity in real time of continues cell culture during 40 hours of the compound treatment was used to screen Tox21 10K library compounds in HepG2 cells. CellTox Green Cytotoxicity Assay is a nonlytic, homogeneous, biofluorescent method to measure cytotoxicity in cell culture after experimental manipulation. The assay system uses a proprietary asymmetric cyanine dye that is excluded from viable cells but preferentially stains the dead cell's DNA. […] Viable cells produce no appreciable increases in fluorescence. Therefore, the fluorescence signal produced by the binding interaction with dead cell DNA is proportional to cytotoxicity.
The mixture of HepG2 cell suspension and reagents were dispensed at 600cells/6 ul/well in 1536-well tissue culture treated black solid bottom plates using a Multidrop dispenser. After the assay plates were incubated at a 37 C/5% CO2 incubator for 5 hours, 23 nL of compounds dissolved in DMSO, positive and negative controls was transferred to the assay plate by a pintool work station. The plates were incubated at 37 C for 40 hours. The fluorescence intensity were measured at 0h, 8h, 16h, 24h, 32h and 40h time points using ViewLux plate reader during compound treatment.

Compound | Potency | cytotoxicity increase
COC(C)(C)CCO | inactive | –
O=C(O)c1ccccc1Cl | inactive | –
C/C=C(/C(=C/C)c1ccc(OC(C)=O)cc1)c1ccc(OC(C)=O)cc1 | inactive | –
C=C(C)C(=O)OCCOCC | inactive | –
C=C1[C@H]2CC[C@@H]3[C@H]2C(C)(C)CCC[C@]13C | inactive | –
CC(C)(C)Cl | inactive | –
O=C(O)c1ccc(-n2nc(-c3ccccc3O)nc2-c2ccccc2O)cc1 | inactive | –
CN(C)c1ccc(CCO)cc1 | inactive | –
O=C1C(O)=C(O)C(=O)C(O)=C1O | inactive | –
CC1(c2ccccc2)OC(C(=O)O)=CC1=O (stereo not given) | inactive | –
C=CCOC(=O)CCC1CCCCC1 | inactive | –
CCCCCCCN | inactive | –
CCCCC1=NC2(CCCC2)C(=O)N1Cc1ccc(-c2ccccc2-c2nn[nH]n2)cc1 | inactive | –
CCC(C)(C)CC | inactive | –
COc1ccc(C(=O)c2ccc(OC)cc2O)c(O)c1 | inactive | –
CCOC(=O)C(F)(F)F | inactive | –
O=C(O)c1ccc(S(=O)(=O)O)cc1C(=O)O | inactive | –
CC1=CC[C@H](C(C)C)C=C1 | inactive | –
O[C@@H](COc1cccc2ncccc12)CN1CCN(C2c3ccccc3[C@@H]3[C@H](c4ccccc42)C3(F)F)CC1 (stereo not given in full) | inactive | –
C[C@@H]1C[C@H]2O[C@@]3(O[C@@H]2C(C)(C)O)[C@H](O)[C@@]2(C)[C@@H]4CC[C@H]5C(C)(C)[C@@H](O[C@@H]6OC[C@@H](O)[C@H](O)[C@H]6O)CC[C@@]56C[C@@]46CC[C@]2(C)[C@@H]13 | inactive | –

Compound | Potency | cytotoxicity increase
CC(C)O.CC(C)O.CCOC(=O)/C=C(\C)O.CCOC(=O)/C=C(\C)O.[Ti] | inactive | –
Cc1cccc(C)c1NC(=O)CN(CC(=O)O)CC(=O)O | inactive | –
CC(C)OC(=O)C(C)N(C(=O)c1ccccc1)c1ccc(F)c(Cl)c1 (stereo not given) | inactive | –
CCNc1cc(O)ccc1C | inactive | –
ClCCOCCOCCCl | inactive | –
OCCN1CCN(CCCN2c3ccccc3C=Cc3ccccc32)CC1 | inactive | –
C#CCN(C)CCCOc1ccc(Cl)cc1Cl | inactive | –
CCN(CC)CCNC(=O)c1cc(Br)c(N)cc1OC | inactive | –
O=C1[C@H]2CCCC[C@H]2C(=O)N1CCCCN1CCN(c2nsc3ccccc23)CC1 | inactive | –
OCc1cc(C(O)CNCCCCCCOCCCCc2ccccc2)ccc1O (stereo not given) | inactive | –
O=P(O)(OCc1ccccc1)OCc1ccccc1 | inactive | –
CC(COCCO)OCCO (stereo not given) | inactive | –
O=C1OC(CN2CCOCC2)CN1/N=C/c1ccc([N+](=O)[O-])o1 (stereo not given) | inactive | –
O=C(O)CNCC(=O)O | – | 3.91% [at 6.97 µM] (inactive)
CCOc1ccc(N=Nc2ccc(/C=C/c3ccc(N=Nc4ccc(OCC)cc4)cc3S(=O)(=O)O)c(S(=O)(=O)O)c2)cc1 | inactive | –
CCCCc1ncc(/C=C(\Cc2cccs2)C(=O)O)n1Cc1ccc(C(=O)O)cc1 | inactive | –
CN1Cc2cc(C(=O)N3CCC(C4CCNCC4)CC3)ccc2NC(CC(=O)O)C1=O (stereo not given) | inactive | –
O=C1CCC(=O)O1 | inactive | –
Clc1ccc2c(c1)CCc1cccnc1C2=C1CCNCC1 | inactive | –
O=[N+]([O-])c1ccc(NCCO)c(OCCO)c1 | inactive | –
